Bioassay records (PubChem)
An excerpt weighted towards active compounds, which were near 2.8% of everything screened.
MsrA inh – bovine MsrA inhibition | purified bovine MsrA, absorbance read-out | 0.75% of 360,000 active | inhibition, % at 15.5 µM | AID 651718;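 also: 0% = vehicle wells with enzyme and 100% = reference inhibitor wells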
MsrA act – activators of bovine methionine sulfoxide reductase A; purified bovine MsrA, absorbance read-out; activation, % at 10.6 µM; 0.3% of 360,000 active; in the data active = activation above about 7.5%;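 also: 0% = vehicle and 100% = reference activator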
KLK7 zymogen act – activates the human kallikrein-7 zymogen; purified proKLK7, EDANS-DABCYL substrate fluorescence; 100% is mature enzyme control, 0% vehicle; activation, % at 7 µM; 0.9% of 370,000 active; AID 652039;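 active = activation above the mean of all tested compounds plus 3 SD, computed per campaign excluding outliers beyond control limits, cut at about 13% in these data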
Target sequence (P49862 whole entry, looked up): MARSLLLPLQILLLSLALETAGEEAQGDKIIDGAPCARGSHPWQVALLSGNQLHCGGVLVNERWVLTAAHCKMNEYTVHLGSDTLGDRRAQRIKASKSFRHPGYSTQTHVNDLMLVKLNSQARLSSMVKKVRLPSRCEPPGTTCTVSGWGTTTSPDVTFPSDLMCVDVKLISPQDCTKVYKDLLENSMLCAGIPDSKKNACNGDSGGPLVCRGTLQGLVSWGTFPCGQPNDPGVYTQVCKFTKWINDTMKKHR
SMARCA2 activ – increases SMARCA2 function in MMTV reporter cells | MG213 cells, MMTV-luciferase reporter, dexamethasone, overnight | 1% of 370,000 active | activation, % at 9.1 µM; in the data active = activation above about 7.8%;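 also: 0% = vehicle wells and 100% = reference activator wells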
MsrA inh confirm – bovine MsrA inhibition, confirmed; 41% of 2,300 active; purified bovine MsrA, absorbance read-out; inhibition, % at 15.5 µM; AID 651822; shares compounds with MsrA inh;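 also: coupled to thioredoxin reductase with NADPH and selenocystamine and DMSO as substrate; 0% = vehicle only and 100% = full effect of reference inhibitor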
SMARCA2 act conf – confirmation of SMARCA2 (BRM) function activators | 30% of 3,500 active | AID 652260 | activation, % at 9.1 µM | MG213 cells, MMTV-luciferase with dexamethasone, luminescence, overnight; MG213 cells expressing E1A, Rb sequestered; DMSO wells 0%, reference activator 100% | shares compounds with SMARCA2 activ;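 active = activation above its plate's cutoff, the mean activation of tested wells plus 3 SD, cut at about 7.9% in these data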
VP16 Luc act – activates GAL4-VP16 luciferase, flagging SMARCA2 activator hits. shares compounds with SMARCA2 activ. HEK293 GAL4-VP16 pG5luc reporter, luciferase luminescence; scaled: DMSO wells 0%, SAHA wells 100%. activation, % at 9.1 µM. 41% of 3,500 active;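 active = activation above the solvent-only control well mean plus 3 SD, averaged across control plates, cut at about 5.2% in these data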
proKLK7 act conf – proKLK7 activation, confirmation; purified proKLK7, EDANS-DABCYL substrate fluorescence; scaled: vehicle 0, mature enzyme 100; activation, % at 7 µM; 68% of 3,200 active; AID 686949; shares compounds with KLK7 zymogen act;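 active = activation, as change over the incubation, above the mean of all tested compounds plus 3 SD, cut at about 13% in these data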
EDANS interfere – optically interferes with EDANS-DABCYL signal, flagging KLK7 hits | EDANS-DABCYL substrate fluorescence interference, no enzyme, 4 h; solvent 0%, active enzyme control 100% | AID 686952 | 80% of 3,200 active | activation, % at 7 µM | shares compounds with KLK7 zymogen act;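 active = activation above the all-compound mean plus 3 SD, ignoring values outside control-based bounds, cut at about 4.8% in these data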;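 also: value is the 4 h activation minus the activation read at time zero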
An asterisk follows results filed as active; . = no result given; ! = repeats disagree. Rule as the data show it, unless noted: active = inhibition above about 4.5%; inactive = the rest.

SMILES | MsrA inh | MsrA act | KLK7 zymogen act | SMARCA2 activ | MsrA inh confirm | others
N/C(=N\N=C/c1ccc(-c2ccc(O)c(C(=O)O)c2)o1)N[N+](=O)[O-] | 5.2* | -4 | 8 | -3 | 4.7*
O=C(c1cc(-c2ccccc2)nc2ccccc12)N1CCC2(CC1)OCCO2 | 2 | -4 | -1 | -3 | .
CC[C@]12CCN(CC3(O)CC3)[C@H](Cc3ccc(O)cc31)C2(C)C | -1 | . | 0 | 0 | .
Cc1cc(O)c2c(c1)C(=O)[C@@]13C(=C2O)C(=O)[C@H]2C(O)[C@@H]1[C@H]1C(O)[C@@H]3C(=O)C3=C(O)c4c(O)cc(C)cc4C(=O)[C@@]312 (stereo partly specified) | . | . | 0 | -5 | .
CCn1c(O)c(/C=N/NC(=O)c2ccccc2)c(=O)n(CC)c1=S | 0 | -11 | 1 | 8.1* | . | SMARCA2 act conf=5;VP16 Luc act=2
COc1ccc(/C=N/N=C(/N)N[N+](=O)[O-])c(OC)c1 | 7.9* | -5 | -1 | 2 | 5.6*
CC(=O)Nc1ccc(S(=O)(=O)N2Cc3cnnn3-c3ccccc3C2C#N)cc1 (stereo unspecified) | 1 | -5 | 0 | 9.7* | . | SMARCA2 act conf=-1;VP16 Luc act=1
CC(C)c1ccc(-n2c(O)c(/C=N/NC(=O)c3ccncc3)c(=O)[nH]c2=O)cc1 | 3 | -5 | 0 | 1 | .
COc1ccc(OC)c(-n2c(O)c(C=Nc3c(C)n(C)n(-c4ccccc4)c3=O)c(=O)[nH]c2=O)c1 | 4 | -4 | -1 | -3 | .
O=C(NC1CN2CCC1CC2)c1cc(-c2ccc(Cl)cc2)nc2ccccc12 (stereo unspecified) | . | . | 1 | 11* | . | SMARCA2 act conf=2;VP16 Luc act=2
C[C@H]1CNCCN1c1ccc(N2CC[C@H](O)C2)c(C#N)c1 | -1 | . | 1 | 1 | .
O=C(NC1CN2CCC1CC2)c1ccc(Cl)cc1 (stereo unspecified) | -2 | . | 0 | -1 | .
COc1cc(C(=O)NN=Cc2ccc(N(CCCl)CCCl)cc2)cc(OC)c1OC | 5.2* | -6 | 1 | -1 | 4
Cc1cc(C(=O)CS(=O)(=O)c2ccccc2)cc(C)c1OC(=O)N(C)C | 0 | -3 | 0 | 13* | . | SMARCA2 act conf=7;VP16 Luc act=8.8*
COC(=O)C1C(c2ccccc2)CC2CCC1N2C (stereo unspecified) | -1 | . | 0 | 3 | .
O=c1[nH]cnc2nc(-c3ccc(N(CCCl)CCCl)cc3)[nH]c12 | 5.1* | -3 | -15 | 6 | 2
O=C1NC(=O)N(Cc2cccs2)C(=O)/C1=C/c1ccc(N2CCOCC2)cc1 | 4.7* | -8 | -1 | -2 | 3
CC(=O)N1c2ccccc2C(c2ccccc2)=NCC1C(=O)NC1CCCCC1 (stereo unspecified) | . | . | 1 | 2 | .
CCc1ccc(-n2c(O)c(/C=N/NC(=O)c3ccncc3)c(=O)[nH]c2=O)cc1 | 4.7* | -6 | 0 | -3 | 4.6*
O=c1[nH]c(=S)n(-c2ccccc2)c(O)c1C=NCCN1CCNCC1 | 5.4* | -4 | 0 | -2 | 2
O=C1c2ccccc2-c2cccc3cccc1c23 | -1 | -2 | -38 | 8.6* | . | SMARCA2 act conf=9.5*;VP16 Luc act=2
COc1cc2c3c(c1OC)Oc1ccc(cc1)C[C@H]1c4c(cc(OC)c(OC)c4Oc4ccc(cc4)C[C@@H]3N(C)CC2)CCN1C | -1 | 0 | 1 | 6 | .
COc1ccc(N=Nc2c(O)[nH]c(=S)[nH]c2=O)cc1 | 0 | -4 | 0 | 5 | .
ClCCN(CCCl)c1ccc(-n2cnc3c(Cl)ncnc32)cc1 | 0 | -3 | 1 | 16* | . | SMARCA2 act conf=-3;VP16 Luc act=0
CN(C)c1ccc(C=C2C(=O)NC(=S)NC2=O)cc1[N+](=O)[O-] | 7.3* | -8 | 0 | -1 | 3
SMILES | MsrA inh | MsrA act | KLK7 zymogen act | SMARCA2 activ | MsrA inh confirm | others
CC(=O)Nc1ccc(N=Cc2c(O)n(Cc3ccco3)c(=O)[nH]c2=O)cc1 | 5.2* | -4 | -5 | -4 | 6.0*
Cc1cc(N2CCNC[C@H]2C)ccc1N1CCN[C@@H](C)C1 | 0 | . | -1 | 4 | .
COc1cccc(C(=O)NCCN2CCC3(CC2)C(=O)NCN3c2ccccc2)c1 | 1 | . | 0 | -3 | .
O=c1c2ccccc2nc(/C=C/c2ccc([N+](=O)[O-])o2)n1-c1ccc(O)cc1 | 1 | -5 | 0 | 9.5* | . | SMARCA2 act conf=-14;VP16 Luc act=1
CCCCC(=O)N/N=C/c1c(O)n(Cc2ccco2)c(=O)[nH]c1=O | 2 | -2 | 0 | -2 | .
COc1ccc(-c2cc(=NCCCCCC(=O)O)c3cc(C)ccc3o2)cc1 | 6.3* | -8 | 105* | 3 | 7.0*! | proKLK7 act conf=64*;EDANS interfere=72*
COc1cc(/C=C2\C(=O)NC(=O)N(CCc3ccc(F)cc3)C2=O)ccc1O | 7.6* | -13 | 0 | -2 | 4
Cc1cccc(-n2c(/C=C/c3ccc([N+](=O)[O-])o3)nc3ccccc3c2=O)c1 | -1 | -4 | 0 | 0 | .
Cc1ccc(S(=O)(=O)N2Cc3cnnn3-c3ccccc3C2C#N)cc1 (stereo unspecified) | -2 | -7 | 0 | -4 | .
O=c1[nH]c(=S)n(-c2cccc(Cl)c2)c(O)c1C=NCCN1CCNCC1 | 3 | 1 | 0 | -2 | .
CC(C)(C)n1nnnc1C1CN=C(c2ccccc2)c2cc(Cl)ccc2N1 (stereo unspecified) | . | . | 0 | -3 | .
CN1C(=O)N(C)C(=O)C2(Sc3ccccc3C2=O)C1=O | 59* | -2 | 13* | 1 | 1 | proKLK7 act conf=247*;EDANS interfere=233*
COC(=O)C1C(c2ccc(Cl)cc2)CC2CCC1N2C (stereo unspecified) | 0 | . | 1 | 6 | .
CCn1c(O)c(/C=N/NC(=O)c2ccncc2)c(=O)[nH]c1=S | 3 | -4 | -2 | 0 | .
CSc1nc(N)c(N=Nc2ccc([As](=O)(O)O)cc2)c(=O)[nH]1 | 82* | -6 | 0 | -3 | 86*
COc1cc2c(cc1O)C[C@H]1c3c(cc(O)c(OC)c3-2)CCN1C | 21* | -4 | -17 | -1 | 9.2*
C[C@@H]1CNCCN1c1ccc(N2CC[C@H](O)C2)c(C#N)c1 | 0 | . | 1 | -1 | .
COc1ccc(-c2cc(=Nc3cccc(C(=O)O)c3)c3cc(C)ccc3o2)cc1 | 2 | -4 | -8 | 3 | .
COc1ccccc1-n1c(O)c(C=Nc2c(C)n(C)n(-c3ccccc3)c2=O)c(=O)[nH]c1=O | 5.4* | -4 | -2 | 0 | 4.8*
